Drawing on PubChem BioAssay (NCATS), this text covers Potency for 40 molecules.

Molecules are shown by their SMILES. Results filed as inconclusive are left out. Where a call stands in place of a potency, no number is given. The source made the active and inactive calls. Calls come from the whole dose curve; as a rule, active = well fitted cell-killing curve with a large enough effect; inconclusive = small, poorly fitted or top-dose-only effect; inactive = no such curve, though single readings can be large or run the other way.
Potency is the fitted concentration of half-maximal effect.

The experiment is described as follows: qHTS of pediatric cancer cell lines to identify multiple opportunities for drug repurposing: Primary screen for SK-N-MC cells (AID 1347093). To be noted: SK-N-MC viability, CellTiter-Glo luminescence, 48 h; series mostly up to 46 µM. The text has this:
Drug repurposing or repositioning has been offered as a strategy for drug development in oncology programs. This approach has special potential for childhood cancers and other rare or orphan diseases, where the expected return on new drug development has been a disincentive to pharmaceuticals.
In this project we exploit the poly-pharmacology of drugs to discover new indications via phenotypic screening of a panel of 19 well-characterized cell lines derived from solid tumors seen in children and adolescents. The goal is to identify approved drugs with previously unrecognized anticancer properties that has the potential to reveal new mechanisms and biological processes involved in carcinogenesis or drug resistance. We employed a titration-based paradigm (quantitative high-throughput screening or qHTS), where all compounds were tested at multiple concentrations for their effect on cell viability. Concentration-response curves (CRCs) were derived directly from the primary screen, and both potency and efficacy values were used to identify compounds with robust bioactivity profiles. We screened the NIH Chemical Genomics Center (NCGC) Pharmaceutical Collection (NPC) and Mechanism Interrogation Plate (MIPE) small molecule collections of approved and investigational compounds against these cell lines; and measured metabolically active cells after 48 hours of compound treatment as a proxy for cell viability.
Assay Submitter: Nathalia J. Martinez, National Center for Advancing Translational Sciences, National Institutes of Health, Rockville, MD, USA; email: natalia.martinez@nih.gov
[1] Shen, M et al. Quantitative high-throughput phenotypic screening of pediatric cancer cell lines identifies multiple opportunities for drug repurposing. Oncotarget 2017 Dec 19;9(4):4758-4772. PMID 29435139.
The cells were obtained from University of North Carolina (UNC), Pediatric Preclinical Testing Program (PPT), and Coriell Institute (CI).
qHTS cell viability assay:
Cells were assayed in growth media at a density of 500-1,000 cells/well. Five microliters of cells were dispensed into 1,536-well, white, solid-bottom, TC-treated plates (Greiner Bio One) using a multidrop dispenser and incubated at 37 degrees C, 5% CO2, under a humidified atmosphere for 5 hours. Twenty-three nanoliters of compounds and controls (neutral control DMSO or positive control bortezomib at final concentration of 2.3 µM) were subsequently transferred by Kalypsys pintool. For primary screens, the MIPE collection was tested at 11-point dilutions (final concentrations range from 0.78 nM to 46 µM) and the NPC collection at 8-point dilutions (final concentrations range from 0.59nM to 46 µM). Compounds tested in follow-up screens were assayed at 11-point dilutions. Cells were incubated for 48 hours, followed by addition of 3 uL of CellTiter-Glo (Promega). After a 15 min incubation at room temperature, samples were analyzed for luminescence intensity using a ViewLux High-throughput CCD imager equipped with clear filters.
As for `CCOC(=O)Nc1ccc2c(c1)N(C(=O)CCN1CCOCC1)c1ccccc1S2`, the Potency entry was “inactive”.

Regarding `Cc1ccc2c(Br)cc(Br)c(O)c2n1`, the Potency is 11.9 µM (active).

For the molecule `CC1(COc2ccc(CC3SC(=O)NC3=O)cc2)CCCCC1` (stereo not given), the Potency result was “inactive”.

As to `CCN(CC)CCOC(=O)C1(c2ccccc2)CCCC1`, the Potency result was “inactive”.

Regarding `COc1ccc(CN(CCN(C)C)c2ncccn2)cc1`, the Potency result was “inactive”.

As to `CC(C)Cn1cnc2c1c(=O)n(C)c(=O)n2C`, the Potency entry is “inactive”.

Take `CCCCNc1ccc(C(=O)OCCOCCOCCOCCOCCOCCOCCOCCOCCOC)cc1`: the Potency result is “inactive”.

`CCC(Cc1c(I)cc(I)c(N)c1I)C(=O)O` (stereo not given): the Potency entry is “inactive”.

In the case of `Cc1c(-c2ccccc2)oc2c(C(=O)OCCN3CCCCC3)cccc2c1=O`, the Potency entry is “inactive”.

With `CN(C)CCOC(c1ccc(Cl)cc1)c1ccccn1` (stereo not given), the Potency entry is “inactive”.

Turning to `CC[N+](C)(CC)CCOC(=O)C(O)(c1ccccc1)C1CCCCC1` (stereo not given), the Potency result is “inactive”.

For `C#C[C@]1(O)CC[C@H]2[C@@H]3CCc4cc(OC)ccc4[C@H]3CC[C@@]21C`, the Potency result is “inactive”.

As for `CCOC(=O)C(C#N)=C(c1ccccc1)c1ccccc1`, the Potency result is “inactive”.

Consider `CC(C)NCC(O)c1ccc2ccccc2c1` (stereo not given), for which the Potency result is “inactive”.

Take `CC(C)=CCOc1ccc(/C=C/C(=O)c2ccc(OCC=C(C)C)cc2OCC(=O)O)cc1`: the Potency is 21.1 µM (active).

As to `CCCCCCCCNC(C)C(O)c1ccc(SC(C)C)cc1` (stereo not given), the Potency was 16.8 µM (active).

Consider `Cc1cc2c(OCC(CNC(C)(C)C)OC(=O)c3ccccc3)cccc2[nH]1` (stereo not given), for which the Potency entry is “inactive”.

`O=C1C(O)=C(O)C(=O)C(O)=C1O`: the Potency result is “inactive”.

For `c1ccc(-c2nc[nH]c2-c2ccccc2)cc1`, the Potency result is “inactive”.

For `CC(C)n1c(/C=C/[C@@H](O)C[C@@H](O)CC(=O)O)c(-c2ccc(F)cc2)c2ccccc21`, the Potency is 15 µM (active).

For `O=C(NC1CCN(CCc2c[nH]c3ccccc23)CC1)c1ccccc1`, the Potency result is “inactive”.

Turning to `CC(=O)Oc1ccc(C)cc1`, the Potency result was “inactive”.

Turning to `OCc1ccccn1`, the Potency result is “inactive”.

Take `CC(=O)O[C@H]1C[C@@H]2CC[C@@H]3[C@H](CC[C@@]4(C)[C@H]3C[C@H]([N+]3(C)CCCCC3)[C@@H]4OC(C)=O)[C@@]2(C)C[C@@H]1N1CCCCC1`: the Potency result was “inactive”.

With `CCC1Nc2cc(Cl)c(S(N)(=O)=O)cc2S(=O)(=O)N1` (stereo not given), the Potency result is “inactive”.

For `COc1cc(N)c(Cl)cc1C(=O)NC1CCN(Cc2ccccc2)CC1`, the Potency entry was “inactive”.

As to `FC(F)(F)C(F)(F)C(F)(F)C(F)(F)C(F)(F)C(F)(F)C(F)(F)C(F)(F)Br`, the Potency entry was “inactive”.

Regarding `O=C(O)C1(C(=O)O)CCC1.[NH2-].[NH2-].[Pt+2]`, the Potency entry is “inactive”.

Consider `COc1ccc(CCN(C)CCCN2CCc3cc(OC)c(OC)cc3CC2=O)cc1OC`, for which the Potency result was “inactive”.

In the case of `NC(=O)c1ccccc1O`, the Potency entry was “inactive”.

In the case of `CCN(CC)CCNC(=O)COc1ccc(OC)cc1`, the Potency result is “inactive”.

Consider `N#CCC(=O)NN`, for which the Potency entry is “inactive”.

For the molecule `COc1ccc(C(=O)c2ccccc2O)c(O)c1`, the Potency result is “inactive”.

`CCCN(CCc1cccs1)[C@H]1CCc2c(O)cccc2C1`: the Potency result was “inactive”.

`C=CCN1CCc2nc(N)sc2CC1`: the Potency entry is “inactive”.

On to `NC(=O)n1c(O)c(C(=O)c2cccs2)c2cc(Cl)ccc21`, for which the Potency was 26.6 µM (active).

Take `CCCc1ncc(C[n+]2ccccc2C)c(N)n1`: the Potency result is “inactive”.

For `CC(=O)Nc1ccc(S(=O)(=O)Nc2ccc([N+](=O)[O-])cc2)cc1`, the Potency entry was “inactive”.

Regarding `O=C1C(CCS(=O)c2ccccc2)C(=O)N(c2ccccc2)N1c1ccccc1` (stereo not given), the Potency result is “inactive”.

Consider `CCOc1ccccc1OCCN[C@H](C)Cc1ccc(OC)c(S(N)(=O)=O)c1`, for which the Potency result is “inactive”.
